# Assay results taken from publication PMC11062922 (Nature Chemical Biology, 2023).
# Like-named read-outs stand apart in the source and are kept apart here.
# Experiments:
# [1] = tested on: CDKL5; conditions: read-out: apparent Kd, n = 1
# [2] = tested on: CLK4; conditions: read-out: apparent Kd, n = 1
# [3] = compound concentrations:100 nM and 1000 nM (sheet 'Lestaurtinib' of Supplementary Table 1),run:Lestaurtinib_02577_R1,Plate:MR016
# [4] = compound concentrations:100 nM and 1000 nM (sheet 'Lestaurtinib' of Supplementary Table 1),run:Lestaurtinib_02577_R2,Plate:MR016
# [5] = compound concentrations:100 nM and 1000 nM (sheet 'Lestaurtinib' of Supplementary Table 1),run:Lestaurtinib_02584_R1,Plate:MR017
# [6] = compound concentrations:100 nM and 1000 nM (sheet 'Lestaurtinib' of Supplementary Table 1),run:Lestaurtinib_02584_R2,Plate:MR017
# [7] = compound concentrations:100 nM and 1000 nM (sheet 'Lestaurtinib' of Supplementary Table 1),run:Lestaurtinib_02584_R3,Plate:MR017
# [8] = compound concentrations:100 nM and 1000 nM (sheet 'Lestaurtinib' of Supplementary Table 1),run:Lestaurtinib_02606_R1,Plate:MR019
# [9] = compound concentrations:100 nM and 1000 nM (sheet 'Lestaurtinib' of Supplementary Table 1),run:Lestaurtinib_02624_R2,Plate:MR020
# [10] = compound concentrations:100 nM and 1000 nM (sheet 'Lestaurtinib' of Supplementary Table 1),run:Lestaurtinib_02766_R3,Plate:MR027
substance,measurement,setting,value
Lestaurtinib,potency estimated from few doses,[1]; [3],82.6 nM
same,potency estimated from few doses,[1]; [4],144 nM
same,potency estimated from few doses,[1]; [5],86.8 nM
same,potency estimated from few doses,[1]; [6],37.3 nM
same,potency estimated from few doses,[1]; [7],565 nM
same,potency estimated from few doses,"[1]; compound concentrations:100 nM and 1000 nM (sheet 'Lestaurtinib' of Supplementary Table 1),run:Lestaurtinib_02601_R1,Plate:MR018",966 nM
same,potency estimated from few doses,"[1]; compound concentrations:100 nM and 1000 nM (sheet 'Lestaurtinib' of Supplementary Table 1),run:Lestaurtinib_02601_R2,Plate:MR018",921 nM
same,potency estimated from few doses,"[1]; compound concentrations:100 nM and 1000 nM (sheet 'Lestaurtinib' of Supplementary Table 1),run:Lestaurtinib_02601_R3,Plate:MR018",143 nM
same,potency estimated from few doses,[1]; [8],58.1 nM
same,potency estimated from few doses,"[1]; compound concentrations:100 nM and 1000 nM (sheet 'Lestaurtinib' of Supplementary Table 1),run:Lestaurtinib_02606_R2,Plate:MR019",98.3 nM
same,potency estimated from few doses,"[1]; compound concentrations:100 nM and 1000 nM (sheet 'Lestaurtinib' of Supplementary Table 1),run:Lestaurtinib_02624_R1,Plate:MR020",75 nM
same,potency estimated from few doses,[1]; [9],137 nM
same,potency estimated from few doses,"[1]; compound concentrations:100 nM and 1000 nM (sheet 'Lestaurtinib' of Supplementary Table 1),run:Lestaurtinib_02741_R2,Plate:MR023",695 nM
same,potency estimated from few doses,"[1]; compound concentrations:100 nM and 1000 nM (sheet 'Lestaurtinib' of Supplementary Table 1),run:Lestaurtinib_02748_R3,Plate:MR024",149 nM
same,potency estimated from few doses,"[1]; compound concentrations:100 nM and 1000 nM (sheet 'Lestaurtinib' of Supplementary Table 1),run:Lestaurtinib_02752_R1,Plate:MR025",225 nM
same,potency estimated from few doses,"[1]; compound concentrations:100 nM and 1000 nM (sheet 'Lestaurtinib' of Supplementary Table 1),run:Lestaurtinib_02752_R3,Plate:MR025",226 nM
same,potency estimated from few doses,"[1]; compound concentrations:100 nM and 1000 nM (sheet 'Lestaurtinib' of Supplementary Table 1),run:Lestaurtinib_02765_R2,Plate:MR026",212 nM
same,potency estimated from few doses,[1]; [10],28.6 nM
same,potency estimated from few doses,"[1]; compound concentrations:100 nM and 1000 nM (sheet 'Lestaurtinib' of Supplementary Table 1),run:Lestaurtinib_02795_R2,Plate:MR022",1690 nM
same,potency estimated from few doses,"[1]; compound concentrations:100 nM and 1000 nM (sheet 'Lestaurtinib' of Supplementary Table 1),run:Lestaurtinib_02795_R3,Plate:MR022",55.9 nM
same,potency estimated from few doses,"[1]; compound concentrations:100 nM and 1000 nM (sheet 'Lestaurtinib' of Supplementary Table 1),run:Lestaurtinib_02802_R2,Plate:MR029",130 nM
same,potency estimated from few doses,"[1]; compound concentrations:100 nM and 1000 nM (sheet 'Lestaurtinib' of Supplementary Table 1),run:Lestaurtinib_02896_R1,Plate:MR030",336 nM
same,potency estimated from few doses,"[1]; compound concentrations:100 nM and 1000 nM (sheet 'Lestaurtinib' of Supplementary Table 1),run:Lestaurtinib_02896_R2,Plate:MR030",99.8 nM
same,potency estimated from few doses,"[1]; compound concentrations:100 nM and 1000 nM (sheet 'Lestaurtinib' of Supplementary Table 1),run:Lestaurtinib_02896_R3,Plate:MR030",1300 nM
same,potency estimated from few doses,"[1]; compound concentrations:100 nM and 1000 nM (sheet 'Lestaurtinib' of Supplementary Table 1),run:Lestaurtinib_03172_R1,Plate:MR031",298 nM
same,potency estimated from few doses,"[1]; compound concentrations:100 nM and 1000 nM (sheet 'Lestaurtinib' of Supplementary Table 1),run:Lestaurtinib_03172_R3,Plate:MR031",99.7 nM
same,potency estimated from few doses,"[1]; compound concentrations:100 nM and 1000 nM (sheet 'Lestaurtinib' of Supplementary Table 1),run:Lestaurtinib_03260_R2,Plate:MR033",460 nM
same,potency estimated from few doses,"[1]; compound concentrations:100 nM and 1000 nM (sheet 'Lestaurtinib' of Supplementary Table 1),run:Lestaurtinib_03260_R3,Plate:MR033",730 nM
same,potency estimated from few doses,"[2]; compound concentrations:100 nM and 1000 nM (sheet 'Lestaurtinib' of Supplementary Table 1),run:Lestaurtinib_02339_R1,Plate:MR001",43.2 nM
same,potency estimated from few doses,"[2]; compound concentrations:100 nM and 1000 nM (sheet 'Lestaurtinib' of Supplementary Table 1),run:Lestaurtinib_02339_R2,Plate:MR001",51.8 nM
same,potency estimated from few doses,"[2]; compound concentrations:100 nM and 1000 nM (sheet 'Lestaurtinib' of Supplementary Table 1),run:Lestaurtinib_02339_R3,Plate:MR001",29.6 nM
same,potency estimated from few doses,"[2]; compound concentrations:100 nM and 1000 nM (sheet 'Lestaurtinib' of Supplementary Table 1),run:Lestaurtinib_02364_R2,Plate:MR002",35.4 nM
same,potency estimated from few doses,"[2]; compound concentrations:100 nM and 1000 nM (sheet 'Lestaurtinib' of Supplementary Table 1),run:Lestaurtinib_02367_R2,Plate:MR003",78.8 nM
same,potency estimated from few doses,"[2]; compound concentrations:100 nM and 1000 nM (sheet 'Lestaurtinib' of Supplementary Table 1),run:Lestaurtinib_02367_R3,Plate:MR003",56.1 nM
same,potency estimated from few doses,"[2]; compound concentrations:100 nM and 1000 nM (sheet 'Lestaurtinib' of Supplementary Table 1),run:Lestaurtinib_02381_R1,Plate:MR004",62.4 nM
same,potency estimated from few doses,"[2]; compound concentrations:100 nM and 1000 nM (sheet 'Lestaurtinib' of Supplementary Table 1),run:Lestaurtinib_02381_R2,Plate:MR004",34.7 nM
same,potency estimated from few doses,"[2]; compound concentrations:100 nM and 1000 nM (sheet 'Lestaurtinib' of Supplementary Table 1),run:Lestaurtinib_02381_R3,Plate:MR004",51.1 nM
same,potency estimated from few doses,"[2]; compound concentrations:100 nM and 1000 nM (sheet 'Lestaurtinib' of Supplementary Table 1),run:Lestaurtinib_02407_R2,Plate:MR005",17 nM
same,potency estimated from few doses,"[2]; compound concentrations:100 nM and 1000 nM (sheet 'Lestaurtinib' of Supplementary Table 1),run:Lestaurtinib_02407_R3,Plate:MR005",22.9 nM
same,potency estimated from few doses,"[2]; compound concentrations:100 nM and 1000 nM (sheet 'Lestaurtinib' of Supplementary Table 1),run:Lestaurtinib_02422_R1,Plate:MR006",27.9 nM
same,potency estimated from few doses,"[2]; compound concentrations:100 nM and 1000 nM (sheet 'Lestaurtinib' of Supplementary Table 1),run:Lestaurtinib_02422_R3,Plate:MR006",48 nM
same,potency estimated from few doses,"[2]; compound concentrations:100 nM and 1000 nM (sheet 'Lestaurtinib' of Supplementary Table 1),run:Lestaurtinib_02437_R1,Plate:MR007",25 nM
same,potency estimated from few doses,"[2]; compound concentrations:100 nM and 1000 nM (sheet 'Lestaurtinib' of Supplementary Table 1),run:Lestaurtinib_02437_R2,Plate:MR007",71.7 nM
same,potency estimated from few doses,"[2]; compound concentrations:100 nM and 1000 nM (sheet 'Lestaurtinib' of Supplementary Table 1),run:Lestaurtinib_02438_R1,Plate:MR008",19.3 nM
same,potency estimated from few doses,"[2]; compound concentrations:100 nM and 1000 nM (sheet 'Lestaurtinib' of Supplementary Table 1),run:Lestaurtinib_02438_R3,Plate:MR008",141 nM
same,potency estimated from few doses,"[2]; compound concentrations:100 nM and 1000 nM (sheet 'Lestaurtinib' of Supplementary Table 1),run:Lestaurtinib_02443_R1,Plate:MR009",80.9 nM
same,potency estimated from few doses,"[2]; compound concentrations:100 nM and 1000 nM (sheet 'Lestaurtinib' of Supplementary Table 1),run:Lestaurtinib_02443_R2,Plate:MR009",75.8 nM
same,potency estimated from few doses,"[2]; compound concentrations:100 nM and 1000 nM (sheet 'Lestaurtinib' of Supplementary Table 1),run:Lestaurtinib_02473_R1,Plate:MR010",58 nM
same,potency estimated from few doses,"[2]; compound concentrations:100 nM and 1000 nM (sheet 'Lestaurtinib' of Supplementary Table 1),run:Lestaurtinib_02473_R2,Plate:MR010",35.2 nM
same,potency estimated from few doses,"[2]; compound concentrations:100 nM and 1000 nM (sheet 'Lestaurtinib' of Supplementary Table 1),run:Lestaurtinib_02482_R2,Plate:MR011",86.4 nM
same,potency estimated from few doses,"[2]; compound concentrations:100 nM and 1000 nM (sheet 'Lestaurtinib' of Supplementary Table 1),run:Lestaurtinib_02487_R2,Plate:MR012",73.6 nM
same,potency estimated from few doses,"[2]; compound concentrations:100 nM and 1000 nM (sheet 'Lestaurtinib' of Supplementary Table 1),run:Lestaurtinib_02496_R2,Plate:MR013",98.1 nM
same,potency estimated from few doses,"[2]; compound concentrations:100 nM and 1000 nM (sheet 'Lestaurtinib' of Supplementary Table 1),run:Lestaurtinib_02496_R3,Plate:MR013",54.4 nM
same,potency estimated from few doses,"[2]; compound concentrations:100 nM and 1000 nM (sheet 'Lestaurtinib' of Supplementary Table 1),run:Lestaurtinib_02566_R1,Plate:MR014",47.9 nM
same,potency estimated from few doses,"[2]; compound concentrations:100 nM and 1000 nM (sheet 'Lestaurtinib' of Supplementary Table 1),run:Lestaurtinib_02572_R1,Plate:MR015",74.6 nM
same,potency estimated from few doses,"[2]; compound concentrations:100 nM and 1000 nM (sheet 'Lestaurtinib' of Supplementary Table 1),run:Lestaurtinib_02572_R2,Plate:MR015",41.6 nM
same,potency estimated from few doses,"[2]; compound concentrations:100 nM and 1000 nM (sheet 'Lestaurtinib' of Supplementary Table 1),run:Lestaurtinib_02572_R3,Plate:MR015",53.8 nM
same,potency estimated from few doses,[2]; [3],877 nM
same,potency estimated from few doses,[2]; [4],830 nM
same,potency estimated from few doses,[2]; [5],65.8 nM
same,potency estimated from few doses,[2]; [6],67.9 nM
same,potency estimated from few doses,[2]; [7],44.4 nM
same,potency estimated from few doses,[2]; [8],78.2 nM
same,potency estimated from few doses,"[2]; compound concentrations:100 nM and 1000 nM (sheet 'Lestaurtinib' of Supplementary Table 1),run:Lestaurtinib_02606_R3,Plate:MR019",45.4 nM
same,potency estimated from few doses,[2]; [9],79.1 nM
same,potency estimated from few doses,"[2]; compound concentrations:100 nM and 1000 nM (sheet 'Lestaurtinib' of Supplementary Table 1),run:Lestaurtinib_02624_R3,Plate:MR020",55.4 nM
same,potency estimated from few doses,"[2]; compound concentrations:100 nM and 1000 nM (sheet 'Lestaurtinib' of Supplementary Table 1),run:Lestaurtinib_02724_R2,Plate:MR021",62.7 nM
same,potency estimated from few doses,"[2]; compound concentrations:100 nM and 1000 nM (sheet 'Lestaurtinib' of Supplementary Table 1),run:Lestaurtinib_02724_R3,Plate:MR021",76.1 nM
same,potency estimated from few doses,"[2]; compound concentrations:100 nM and 1000 nM (sheet 'Lestaurtinib' of Supplementary Table 1),run:Lestaurtinib_02741_R3,Plate:MR023",62 nM
same,potency estimated from few doses,"[2]; compound concentrations:100 nM and 1000 nM (sheet 'Lestaurtinib' of Supplementary Table 1),run:Lestaurtinib_02748_R2,Plate:MR024",132 nM
same,potency estimated from few doses,[2]; [10],69.4 nM
same,potency estimated from few doses,"[2]; compound concentrations:100 nM and 1000 nM (sheet 'Lestaurtinib' of Supplementary Table 1),run:Lestaurtinib_02768_R2,Plate:MR028",1150 nM
